Cruzain noTriton: qHTS Assay for Promiscuous and Specific Inhibitors of Cruzain (without detergent); Potency, µM, most hits filed as inhibitors; Cruzipain (Trypanosoma cruzi), P25779; purified cruzain, Z-FR-AMC fluorescence, no detergent; 200,000 compounds, 2.3% hits; further: nearly all actives have a fitted effect of over 40% in size
Target sequence (P25779 123-467 limits assumed): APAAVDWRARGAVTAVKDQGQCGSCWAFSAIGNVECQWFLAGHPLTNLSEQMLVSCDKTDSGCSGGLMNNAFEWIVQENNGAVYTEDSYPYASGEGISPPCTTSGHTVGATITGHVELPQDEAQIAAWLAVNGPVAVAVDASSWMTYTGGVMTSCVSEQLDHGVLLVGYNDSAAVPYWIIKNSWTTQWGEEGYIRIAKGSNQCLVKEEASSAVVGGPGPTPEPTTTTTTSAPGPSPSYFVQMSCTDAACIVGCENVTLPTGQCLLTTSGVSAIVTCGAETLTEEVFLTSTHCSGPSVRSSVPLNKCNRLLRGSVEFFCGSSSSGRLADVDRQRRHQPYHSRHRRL
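Purified cruzain at 1.5 nM, pre-incubated 15 min with compound at room temperature in 100 mM sodium acetate pH 5.5, 5 mM DTT, 0.00005% Triton X-100. Reaction started with 2 uM Z-FR-AMC; AMC fluorescence increase over 60 s gives rate.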
Cruzain Triton: qHTS Assay for Promiscuous and Specific Inhibitors of Cruzain (with detergent); Potency, µM, actives largely listed as inhibitors; purified cruzain, Z-FR-AMC fluorescence, 0.01% Triton; Cruzipain (Trypanosoma cruzi), P25779; 200,000 compounds, 0.43% hits; further: nearly all actives have a fitted effect of over 40% in size
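Purified cruzain (1.5 nM final) was preincubated with compounds for 15 min at room temperature in 100 mM sodium acetate pH 5.5, 5 mM DTT, 0.01% Triton X-100. Reaction started with 2 uM Z-FR-AMC; AMC fluorescence change over 60 s gave activity.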
A number is an active result; n = inactive; u = inconclusive. In the library only some 2.4% were active in any assay of this set; here they are far more common. The call rests on the fitted dose curve; in most records, active means well fitted curve in the direction sought with a large enough effect; inconclusive means small, poorly fitted or top-dose-only effect, or another doubt; inactive means no such curve, though single readings can be large; an effect the other way counts as inactive or inconclusive.

SMILES	Cruzain noTriton	Cruzain Triton
O=C(NCCc1ccccc1)C1CCN(S(=O)(=O)c2cccc3nsnc23)CC1	n	n
Cc1ccc(Cl)c2sc(NC(=O)CS(=O)(=O)c3ccc(Cl)cc3)nc12	n	n
NC(=O)C1(N2CCCCC2)CCN(C(=S)Nc2ccccc2)CC1	n	n
COc1ccc(NC2=NCC(=O)N2c2ccccc2F)c(OC)c1	n	n
CC(NC(=O)Cc1cccs1)c1ccc2c(c1)OCO2 (configuration not stated)	n	n
COc1ccccc1N(C(=O)NCc1ccccc1)C1=NCC(C)S1 (configuration not stated)	n	n
CC1(C)N=C(N)NC(Nc2ccc(Br)cc2)=N1	20µM	16µM
Cc1ccc(S(=O)(=O)CC(=O)Nc2nc3c(C)cccc3s2)cc1	25.1µM	n
O=C1CS(=O)(=O)C2(C(=O)N(Cc3ccccc3Cl)c3ccccc32)N1c1ccc(F)cc1 (configuration not stated)	2.51µM	n
COc1ccccc1C(=O)Nc1cc(-c2ccc(C)cc2)no1	n	n
Cc1ccnc(NC(=O)c2ccc(COc3ccc(Cl)cc3)o2)c1	n	n
CNC(=S)N/N=C/c1cccc(OCc2ccccc2F)c1	u	n
C(=C\c1nc(-c2ccccc2)oc1Nc1ccc2ccccc2c1)/c1ccccc1	25.1µM	n
O=C1CSC(=NC2CCCCC2)N1	n	n
O=C(Nc1ncc(Cc2cc(Cl)ccc2Cl)s1)c1ccc([N+](=O)[O-])cc1	13µM	n
CCOc1ccc(NC(=O)Cn2c(=O)oc3cc(S(=O)(=O)N4CCC(C)CC4)ccc32)cc1	n	n
N#Cc1c(NC(=O)CSc2nnc(-c3ccccc3O)n2-c2ccccc2)sc2c1CCCC2	4µM	n
COc1nc(-c2ccc(C)cc2)ccc1-c1noc(-c2cccnc2)n1	u	n
COc1cc(C(=O)NCc2nnc(SCC(=O)Nc3nc4ccccc4s3)o2)cc(OC)c1OC	u	n
COC(=O)c1c(-c2ccccc2)csc1NC(=O)c1c(-c2ccccc2)noc1C	20µM	n
CC(C)(C)c1ccc(-c2nnc(SCc3ccc(Cl)cc3)n2-c2cccc(C(F)(F)F)c2)cc1	n	n
CCOc1ccccc1-c1nc(-c2ccc(NC(=O)Cc3ccc(OC)cc3)cc2)no1	7.9µM	n
CC(/C=C/c1ccc(N(C)C)cc1)=N/N=C1/NC(=O)CC(C(=O)Nc2ccc(Cl)cc2)S1 (configuration not stated)	u	n
O=C(Cc1ccc(NC(=O)N2CCSc3ncccc32)cc1)NCc1ccccc1Cl	n	n
O=S(=O)(c1ccccc1)N1CCn2c(nc3ccccc32)C1	n	n
SMILES	Cruzain noTriton	Cruzain Triton
COC(=O)c1c(-c2cccs2)csc1NC(=O)COc1ccc(C)cc1	n	n
Cc1ccc(OCCSCc2nc3ccccc3[nH]2)cc1	n	n
Cc1ccc(CN2C(=O)C3(c4ccccc42)N(c2ccc(C)c(Cl)c2)C(=O)CS3(=O)=O)cc1 (configuration not stated)	1.3µM	n
CCc1c(C)sc(NC(=O)OC)c1C(=O)N1CCCCC1	n	n
CCC(=O)Nc1ccc(/C(C)=N\NC(=O)c2ccc(C)s2)cc1	n	n
CCn1c(SCC(=O)Nc2sc3c(c2C#N)CCCC3)nnc1-c1ccncc1	u	n
COc1ccc(C2=CC(c3ccccc3Cl)n3nc(-c4ccc(C)cc4)nc3N2)cc1 (configuration not stated)	3.2µM	n
COc1cccc(-c2cc(C(=O)Nc3ccc(Br)c(C)c3)[nH]n2)c1	12.6µM	n
COCCn1c(=O)c(-c2cccs2)nc2cnc(Oc3ccccc3)nc21	n	n
COc1ccc(C2CC(=O)c3cc(-c4nc(-c5cccc([N+](=O)[O-])c5)cs4)c(=O)n(-c4ccccc4)c3C2)cc1 (configuration not stated)	n	n
Cn1c(=O)c2c(nc(CN3CCC(Cc4ccccc4)CC3)n2CCN2CCOCC2)n(C)c1=O	n	n
COc1ccc(OCc2ccc(-c3nc(C#N)c(N4CCN(C)CC4)o3)o2)cc1	n	n
Cn1c(=O)c2c(nc(-c3ccccc3)n2C)n(Cc2ccccc2)c1=O	n	n
COCCCNC(=O)c1cnc2sc(N3CCCCC3)nn2c1=O	n	n
COC(=O)C(C)Sc1nnc(-c2ccncc2)o1 (configuration not stated)	n	n
OC[C@@H]1[C@@H](c2ccccc2)C(c2cccc(Cl)c2)=NN1c1ccccc1	25µM	n
CC(=O)c1cccc(NC(=O)COc2ccccc2)c1	n	n
CC(=Nc1ccc(C)c(C)c1)C1=C(O)CSC1=O	n	n
COc1ccc(CCNc2nc(-c3sc(C)nc3C)cs2)cc1OC	u	n
c1ccc2[nH]c(CSc3nnc(-c4ccncc4)o3)nc2c1	13µM	n
c1ccc(C2=Nc3ccccc3OC2)cc1	n	n
O=[N+]([O-])c1cc(-n2cnnn2)ccc1N1CCC(Cc2ccccc2)CC1	25.1µM	n
O=C(NCc1cn2ccsc2n1)c1cccc(C(F)(F)F)c1	n	n
CN(C)S(=O)(=O)c1cccc(NC(=S)NN=C(Cc2ccccc2)Cc2ccccc2)c1	31.6µM	n
Cc1ccc(NC(=O)c2ccc(OC(=O)C(C)Oc3ccc(Cl)cc3C)cc2)cc1 (configuration not stated)	7.9µM	n
SMILES	Cruzain noTriton	Cruzain Triton
CCOc1ccc(NC(=O)c2oc3ccccc3c2NC(=O)Cc2ccc(OC)c(OC)c2)cc1	n	n
Cc1[nH]c(=O)[nH]c(=O)c1S(=O)(=O)N1CCCC(C(=O)NCCc2ccc(Cl)cc2)C1 (configuration not stated)	n	n
O=C(Nc1cccc(-c2cn3ccccc3n2)c1)C1CC1	n	n
COc1cc(OC)cc(C(=O)NCC(=O)OCC(=O)NC(C)(C)C)c1	n	n
N#Cc1ccc(Oc2nc(C#N)cc(-c3ccccc3)n2)cc1	n	14.1µM
COc1ccccc1/C=C/C(=O)OCC(=O)Nc1ccccc1Sc1ccccc1	n	n
COc1ccc(-c2cc(C#N)nc(N3CCNCC3)n2)cc1	31.6µM	n
O=C(CS(=O)(=O)Cc1ccccc1)Nc1nnc(C2CCCCC2)s1	n	n
CC(/C=C/c1ccccc1)=N\Nc1nc(-c2ccccc2)cs1	25µM	n
Cc1ccccc1Cn1cc(S(=O)(=O)CC(=O)Nc2nccs2)c2ccccc21	16µM	n
COc1ccc(CCNC(=O)CN(c2ccccc2)S(=O)(=O)N(C)C)cc1	n	n
O=C(O)CCNS(=O)(=O)c1ccc(Oc2ccccc2Cl)cc1	n	n

Compound activity deposited in PubChem by National Center for Advancing Translational Sciences (NCATS).
